Hits are enriched below; roughly 4.8% of the tested compounds scored in any of these assays.
S2 tox: Viability Counterscreen for Primary qHTS for Inhibitors of ATXN expression | S2 cells (HEK-293 line with an ATXN2-luciferase reporter) viability, CellTiter-Fluor protease fluorescence, 24 h | Potency, µM (highest dose often 56.7 µM), actives largely listed as cytotoxic | 0.49% of 400,000 active; also: potency is read from the fitted curve at half-maximal effect; nearly all actives have a fitted effect of over 40% in size
D3 antag: qHTS of D3 Dopamine Receptor Antagonist: qHTS. D(3) dopamine receptor (Homo sapiens), P35462. D3R cells, DiscoveRx beta-arrestin luminescence, antagonist mode; hits give low values. max response, negative = inhibition, %. 2.5% of 360,000 active; in the data active = max response below about -50%; inconclusive = no clear call, values can overlap the other calls; also: % is scaled to controls: 0 for no effect and ±100 for the full control effect
Target sequence (P35462 whole entry, looked up): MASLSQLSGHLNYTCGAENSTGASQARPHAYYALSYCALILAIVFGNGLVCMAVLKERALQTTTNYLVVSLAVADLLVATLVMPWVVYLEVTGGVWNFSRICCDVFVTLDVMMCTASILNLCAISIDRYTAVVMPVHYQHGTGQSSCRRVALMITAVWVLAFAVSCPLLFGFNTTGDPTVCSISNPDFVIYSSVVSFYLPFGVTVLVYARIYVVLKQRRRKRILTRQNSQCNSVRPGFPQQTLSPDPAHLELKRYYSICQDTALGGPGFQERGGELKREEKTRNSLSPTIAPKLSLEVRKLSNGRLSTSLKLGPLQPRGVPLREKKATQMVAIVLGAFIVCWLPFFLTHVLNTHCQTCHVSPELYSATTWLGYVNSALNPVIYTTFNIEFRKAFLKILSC
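Cells expressing the human receptor were seeded at 1500 cells/well, incubated overnight at 37 degrees C in 5% CO2, then exposed to library compounds with dopamine controls for 90 minutes at 37 degrees C before luminescent detection.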
TGFb inhibitor: qHTS for Inhibitors of TGF-b | Potency, µM (series often up to 46.1 µM), for the others: top-dose activity, negative = inhibition, actives largely listed as inhibitors | HepG2 CAGA-GFP TGF-b/SMAD3 reporter, GFP fluorescence, 18 h; TGF-beta stimulated, 500 pg/mL final | 1.2% of 410,000 active; also: potency is read from the fitted curve at half-maximal effect; % is scaled to controls: 0 for no effect and ±100 for the full control effect; nearly all actives have a fitted effect of over 65% in size
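Inhibition of TGF-beta-driven CAGA-GFP reporter expression in HEPG2 cells is measured by cellular GFP fluorescence after 18 h stimulation with 500 pg/mL recombinant TGF-beta in 1% FBS medium at 37 degrees C.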
D3 ag: qHTS of D3 Dopamine Receptor Agonist: qHTS. D(3) dopamine receptor (Homo sapiens), P35462. D3R DiscoveRx beta-arrestin cells, luminescence, 90 min. max activation, %. 0.58% of 410,000 active. AID 652048, 2013; in the data active = max activation above about 30%; also: 0% is about no effect
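Agonist mode: compounds and dopamine controls were applied to plated cells for 90 min at 37 degrees C after an overnight attachment at 1500 cells/well. Luminescent read-out followed 30 - 60 minutes at room temperature with DiscoveRx detection reagent.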
HepG2 tox: qHTS for Inhibitors of TGF-b: Cytotox Counterscreen; HepG2 CAGA-GFP viability, ATP luminescence, 18 h; Potency, µM (doses to about 46.1 µM), without a hit: at the highest dose activity change, negative = cytotoxicity, most hits filed as cytotoxic; 0.76% of 410,000 active; AID 588856, 2011; also: potency is read from the fitted curve at half-maximal effect
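CellTiter-Glo luminescence gave cytotoxicity after 18 hours at 37 degrees C. The cells were HepG2 CAGA-GFP in 1% FBS DMEM, stimulated with 500 pg/mL TGF-beta after compound addition. %Activity was normalised to no-cell wells (complete cell-killing) and DMSO (no toxicity), and curves were fitted and classified.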
ATXN2 expr inh: Primary qHTS for Inhibitors of ATXN expression. HEK-293 ATXN2-luciferase reporter, luminescence, 24 h. AID 1745845, 2022. 0.72% of 360,000 active. Potency, µM (highest dose often 57 µM), without a hit: top-dose activity change, negative = inhibition, hits mostly inhibitors; also: potency is read from the fitted curve at half-maximal effect; % is scaled to controls: 0 for no effect and ±100 for the full control effect; nearly all actives have a fitted effect of over 55% in size
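ATXN2-luciferase reporter cells (luciferase flanked by upstream and downstream ATXN2 gene portions) were treated 24 h at 37 °C with compounds at up to 57 uM. SteadyGlo luminescence gave expression; GF-AFC fluorescence gave viability.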
* = called active by the depositor; i = inactive; ? = inconclusive; · = not tested or not shown. Unless noted, calls follow the shape of the dose curve; as a rule, active = well fitted curve in the direction sought with a large enough effect; inconclusive = small, poorly fitted or top-dose-only effect, or another doubt; inactive = no such curve, though single readings can be large; an effect the other way counts as inactive or inconclusive.

SMILES	S2 tox	D3 antag	TGFb inhibitor	D3 ag	HepG2 tox	ATXN2 expr inh
O=C1c2ccccc2S(=O)(=O)c2cc(C(=O)N3CCN(c4ccc(Cl)cn4)CC3)ccc21	i	22.0	-14.1%	43.9*	-2.2%	?
CCOC(=O)Oc1ccc(CCNC(=O)[C@H](CCSC)NC(C)=O)cc1OC(=O)OCC	i	·	·	·	·	11.7%
CC[C@@H](C)[C@H](NC(=O)OCc1ccccc1)c1nnc([C@@H](NC(=O)OCc2ccccc2)[C@@H](C)CC)o1	i	11.4	?	1.2	-39.4%	-7.9%
CC(C)(C)n1ncc2c(=O)n(Cc3ccccc3F)cnc21	·	·	-7.4%	·	-17.2%	·
O=C(OCn1ncc(Cl)c(Cl)c1=O)c1ccccc1Cl	·	-69.6*	-15.4%	-9.1	-92.6%	?
CC(C)(C)n1ncc2c(=O)n(Cc3ccc(Cl)c(SC(F)(F)F)c3)cnc21	·	·	1.4%	·	-11.2%	·
COc1cccc(OC)c1OCC(O)CN1CCN(c2ccccc2)CC1 (stereo unspecified)	i	-9.0	-1.0%	0.6	-24.9%	-17.0%
O=C(Nc1nccs1)c1nc[nH]c1C(=O)N1CCN(c2ccccc2)CC1	i	-8.9	13.4%	31.0*	3.4%	-11.3%
COc1ccc(C(=O)Nc2cccc(NC(=O)c3cccs3)c2)cc1	?	7.8	-14.5%	-5.2	-3.8%	-2.8%
CC(C)CCNc1nc2c(S(=O)(=O)c3ccc(Br)cc3)nnn2c2ccsc12	·	·	11.9%	-7.2	-2.0%	·
COc1ccccc1-n1cc(CN2CCC3(CCC(CNC(=O)c4ccccc4)O3)CC2)cn1 (stereo unspecified)	i	·	·	·	·	·
COc1cc(NC(=O)C2=C(C)OCCS2)c(Cl)cc1C(=O)NCCN(C)C	?	-52.4*	-1.5%	-11.2	4.2%	-16.1%
Cc1cccc(NC(=S)N/N=C2/CCCCc3ccccc32)c1	i	-88.5*	-29.1%	-22.9	3.2%	21.0%
Cc1ccc(-c2onc(C)c2C)cc1S(=O)(=O)NC1CCC(C)CC1 (stereo unspecified)	·	·	10µM*	0.4	-36.4%	·
CC1CCN(S(=O)(=O)c2ccc3c(c2)C(Cl)(Cl)C(=O)N3)CC1	?	-70.4*	?	-6.1	-55.8%	·
Cc1ccc2nc(N(CCCN(C)C)C(=O)c3ccc(S(=O)(=O)N4CCCCCC4)cc3)sc2c1	i	-24.2	?	-22.8	15.8µM*	?
O=C(Cn1cnc2c(NCc3ccccc3)ncnc21)NCCCc1ccccc1	i	1.4	1.8%	-6.6	-7.3%	-8.3%
O=C(Nc1cccc(C(F)(F)F)c1)C1Cc2c(-c3cccc(F)c3)ccnc2O1 (stereo unspecified)	?	-18.3	?	-4.7	-18.5%	?
Cc1nc2c(OCc3ccc(C(F)(F)F)cc3)cccn2c1N(C)C(=O)CCC1CCCC1	?	5.4	?	1.4	-92.0%	31.6µM*
COC(=O)c1c(Oc2ccc(C(C)=O)cc2)nnc(-c2ccccc2)c1-c1ccccc1	?	·	?	2.5	-17.9%	?
COc1ccccc1C(=O)NC(CCSC)C(=O)NCC(c1cccs1)N(C)C (stereo unspecified)	i	6.4	-14.0%	-8.7	15.9%	5.4%
COc1ccc(OC)c(-c2c3cc(O)c(=O)cc-3oc3cc(O)c(O)cc23)c1	20µM*	-4.4	?	-18.0	-19.1%	?
COc1cc(Cl)c(C)cc1NC(=O)CC1Oc2ccccc2NC1=O (stereo unspecified)	·	·	-14.2%	1.3	-34.8%	·
COc1cc2nc(N3CCCC(O)C3)c(CNCc3ccccc3F)cc2c(OC)c1OC (stereo unspecified)	i	·	·	·	·	·
CCCCCCCCCCCC[n+]1ccc(C)c2ccccc21	·	·	?	·	-30.2%	·
SMILES	S2 tox	D3 antag	TGFb inhibitor	D3 ag	HepG2 tox	ATXN2 expr inh
CCOC(=O)c1c(CSC(=N)N)n(-c2ccc(Br)cc2)c2cc(Br)c(OC(C)=O)cc12	i	-2.6	10.4%	16.6	-19.0%	10.8%
COc1ccccc1-c1cnnc(N/N=C/c2ccc(-c3cccc(Br)c3)o2)n1	i	18.9	-9.8%	56.6*	-2.3%	-0.5%
Nc1ccc(-c2nc3c(Cl)cc(N)cc3[nH]2)cc1	i	8.9	-11.9%	-3.3	-8.5%	10µM*
Fc1ccc(-c2csc(-c3nc(-c4ccc(Br)s4)cs3)n2)cc1	i	·	-3.2%	8.9	4.2%	14.1%
Cc1ccc(SC[C@H](c2ccccc2)N2CCN(CC(C)C)CCC2=O)cc1	i	-88.8*	-2.0%	-68.2	0.8%	13.5%
NC(=O)c1cccc(-c2ccnc3c2CC(C(=O)NCCc2ccccc2)O3)c1 (stereo unspecified)	i	1.9	5.1%	-0.6	-0.8%	0.8%
CSc1nc(SCC(=O)NC(c2ccccc2)c2ccccc2)c2c3c(sc2n1)CN(C)CC3	28.2µM*	-91.5*	-6.6%	-8.3	-36.0%	20µM*
Cc1cc(C)c(NS(=O)(=O)c2cc(-c3onc(C)c3C)ccc2C)c(C)c1	·	·	-10.5%	-8.5	13.0%	·
Cc1ccc(-c2nnc(SC(C)C(=O)NCc3ccco3)n2C)cc1 (stereo unspecified)	·	·	-11.9%	·	-9.0%	·
O=C(CCCOc1ccc(Cl)cc1Cl)N1CCN(c2ccccn2)CC1	i	12.4	?	3.5	-52.0%	3.3%
O=C1C=CC(=O)N1c1ccc(OC(F)F)cc1	·	-54.6*	?	-20.2	-94.6%	?
O=C(NCCN1CCCCC1)c1cc(OCC(F)(F)F)ccc1OCC(F)(F)F	i	-53.0*	3.3%	0.9	-6.4%	3.2%
NC(=O)c1ccc(-c2nc(-c3ccc4c(c3)OCCO4)c(-c3ccccn3)[nH]2)cc1	·	·	·	·	·	-31.5%
CCOc1cc2sc(N3CCC(C(=O)Nc4ccc(C)cc4C)CC3)nc2cc1Br	i	·	3.4%	7.1	7.2%	29.7%
CCOc1ccccc1-c1c2cc(O)c(=O)cc-2oc2cc(O)c(O)cc12	·	-58.3*	2.82µM*	-15.2	-2.8%	?
OC(CN1CCN(c2cccc(Cl)c2)CC1)c1ccccc1 (stereo unspecified)	i	?	-25.5%	21.1	-25.7%	-2.5%
Cc1ccc(OCC(O)CN2CCN(CCO)CC2)c(C)c1 (stereo unspecified)	i	-14.9	-20.5%	-11.3	-41.7%	1.2%
CN(C)CCCC1Sc2ccccc2Sc2ccccc21 (stereo unspecified)	?	-69.1*	?	-39.8	-41.5%	-32.4%

Screens: PubChem BioAssay, National Center for Advancing Translational Sciences (NCATS)
